PubChem BioAssay (EPA / NIEHS)
The source made the active and inactive calls. How the source made its calls: active means hit-call score of the fitted dose curve at least 0.9, where 1 is the maximum; inactive means score below 0.9.

Experiments:
[1] = ATG_CRE_CIS: Attagene CIS-FACTORIAL HepG2 Assay for human cAMP Responsive Element (CRE) binding protein 3 (AID 2282926); details: HepG2 CRE cis-reporter, Attagene multiplexed mRNA; actives raise or lower the signal
Outline: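 Endogenous transcription factor activity read via CRE-regulated reporter transcripts in transfected HepG2 cells. After 24 h exposure, RNA was reverse-transcribed, amplified, fluorescently labelled and sized by capillary electrophoresis; gain or loss fitted against DMSO.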

[2] = target: CCAAT/enhancer-binding protein beta (Homo sapiens) (UniProt P17676); test: ATG_C_EBP_CIS: Attagene CIS-FACTORIAL HepG2 Assay for human CCAAT/Enhancer Binding Protein (C/EBP) beta (AID 2282927); details: HepG2 Attagene cis-factorial transcription factor reporter; actives raise or lower the signal
Sequence of CCAAT/enhancer-binding protein beta (Homo sapiens) (P17676 whole entry, looked up): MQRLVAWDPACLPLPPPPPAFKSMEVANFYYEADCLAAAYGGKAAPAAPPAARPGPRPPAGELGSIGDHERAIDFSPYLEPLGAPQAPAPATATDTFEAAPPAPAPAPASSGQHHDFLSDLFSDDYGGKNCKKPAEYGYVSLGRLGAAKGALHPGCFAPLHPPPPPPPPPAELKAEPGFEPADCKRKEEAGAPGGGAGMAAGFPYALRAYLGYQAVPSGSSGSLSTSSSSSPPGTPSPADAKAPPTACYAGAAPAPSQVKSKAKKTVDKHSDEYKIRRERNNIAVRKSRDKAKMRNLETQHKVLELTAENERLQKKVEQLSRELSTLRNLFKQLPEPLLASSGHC
Outline: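 Following a 24 h incubation with test chemical, transfected HepG2 cells yielded RNA whose reporter transcripts were quantified by RT-PCR and fluorescent capillary electrophoresis, with DMSO serving as baseline for bidirectional fitting.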

[3] = ATG_CMV_CIS: Attagene CIS-FACTORIAL HepG2 Assay for human CMV (Internal Marker) (AID 2282928); details: HepG2 CMV promoter reporter, transcription factor profiling; actives raise or lower the signal;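 further: endpoint acts as a background internal control marker rather than a target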
Outline: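 Readout: fluorescent reporter cDNA fragments separated by capillary electrophoresis after RT-PCR and HpaI cut. Cells: HepG2 carrying transfected cis-promoter reporter constructs, dosed 24 h. Endpoint serves as background internal-marker control, fit bidirectionally versus DMSO.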

[4] = ATG_DR4_LXR_CIS: Attagene CIS-FACTORIAL HepG2 Assay for human Liver X Receptor (LXR), DR4 submotif (AID 2282929); details: HepG2 Attagene DR4 cis-reporter, mRNA transcription; actives raise or lower the signal
Outline: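 Total RNA from 24 h-treated, MRTU-transfected HepG2 cells underwent reverse transcription, PCR, fluorescent primer extension and restriction digestion before capillary electrophoresis. Both increases and decreases in reporter signal were fitted against DMSO.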

[5] = target: Aryl hydrocarbon receptor (Homo sapiens) (UniProt P35869); test: ATG_Ahr_CIS: Attagene CIS-FACTORIAL HepG2 Assay for human Aryl Hydrocarbon Receptor (Ahr) (AID 2282930); details: HepG2 AhR cis-factorial reporter transcription; actives raise or lower the signal
Sequence of Aryl hydrocarbon receptor (Homo sapiens) (P35869 whole entry, looked up): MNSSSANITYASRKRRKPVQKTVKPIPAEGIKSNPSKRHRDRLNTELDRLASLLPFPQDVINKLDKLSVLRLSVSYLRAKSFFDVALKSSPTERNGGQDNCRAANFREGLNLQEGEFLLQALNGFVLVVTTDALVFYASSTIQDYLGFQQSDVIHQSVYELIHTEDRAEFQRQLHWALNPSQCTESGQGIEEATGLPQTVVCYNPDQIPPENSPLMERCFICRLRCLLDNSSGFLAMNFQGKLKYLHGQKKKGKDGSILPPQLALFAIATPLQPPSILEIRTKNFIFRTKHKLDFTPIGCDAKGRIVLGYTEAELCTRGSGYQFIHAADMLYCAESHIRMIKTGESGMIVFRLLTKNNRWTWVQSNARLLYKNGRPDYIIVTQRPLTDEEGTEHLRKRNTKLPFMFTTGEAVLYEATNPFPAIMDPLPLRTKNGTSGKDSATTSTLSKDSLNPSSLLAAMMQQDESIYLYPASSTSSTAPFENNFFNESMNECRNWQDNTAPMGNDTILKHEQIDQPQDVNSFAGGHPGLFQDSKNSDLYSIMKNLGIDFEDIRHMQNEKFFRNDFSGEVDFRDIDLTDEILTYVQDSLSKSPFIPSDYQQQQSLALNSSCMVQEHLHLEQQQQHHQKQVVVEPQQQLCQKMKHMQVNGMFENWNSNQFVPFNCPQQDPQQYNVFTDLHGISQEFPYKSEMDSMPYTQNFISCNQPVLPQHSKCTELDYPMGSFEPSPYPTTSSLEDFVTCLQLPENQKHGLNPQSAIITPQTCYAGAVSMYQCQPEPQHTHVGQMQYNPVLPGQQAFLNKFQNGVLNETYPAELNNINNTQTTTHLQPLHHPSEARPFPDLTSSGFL
Outline: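 Values derive from bidirectional fitting against DMSO negative control. Underlying signal: cis-element reporter mRNA in transiently transfected HepG2, harvested 24 h post-dose and measured by RT-PCR plus capillary electrophoresis.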

[6] = ATG_AP_1_CIS: Attagene CIS-FACTORIAL HepG2 Assay for human Activator Protein 1 (AP-1) (AID 2282931); details: HepG2 Attagene cis-factorial AP-1 reporter mRNA; actives raise or lower the signal
Outline: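 HepG2, transient cis-reporter transfection; 24 h; readout RT-PCR/CE fluorescence; DMSO baseline, gain and loss fitted.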

[7] = ATG_AP_2_CIS: Attagene CIS-FACTORIAL HepG2 Assay for human Activator Protein 2 (AP-2) (AID 2282932); details: HepG2 AP-2 cis-reporter, Attagene transcription factor profiling; actives raise or lower the signal
Outline: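 Assay in transfected HepG2 with promoter-regulated reporters, 24 h incubation after dosing. Signal is reporter mRNA fluorescence (RT-PCR, capillary electrophoresis), analysed for both increases and decreases relative to DMSO controls.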

[8] = ATG_BRE_CIS: Attagene CIS-FACTORIAL HepG2 Assay for human Bone Morphogenetic Protein (BMP) Response Element (BRE) (AID 2282933); details: HepG2 BMP response element reporter, Attagene transcription factor profiling; actives raise or lower the signal
Outline: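 Endogenous transcription factor activity read in transiently transfected HepG2 cells after 24 h chemical exposure. Bidirectional curve fitting against DMSO; readout is reporter transcript level by RT-PCR with capillary electrophoresis of labelled products.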

[9] = target: Transcription factor E2F1 (Homo sapiens) (UniProt Q01094); test: ATG_E2F_CIS: Attagene CIS-FACTORIAL HepG2 Assay for human E2F Transcription Factor 1 (AID 2282935); details: HepG2 Attagene cis-reporter, E2F reporter RNA transcripts; actives raise or lower the signal
Sequence of Transcription factor E2F1 (Homo sapiens) (Q01094 whole entry, looked up): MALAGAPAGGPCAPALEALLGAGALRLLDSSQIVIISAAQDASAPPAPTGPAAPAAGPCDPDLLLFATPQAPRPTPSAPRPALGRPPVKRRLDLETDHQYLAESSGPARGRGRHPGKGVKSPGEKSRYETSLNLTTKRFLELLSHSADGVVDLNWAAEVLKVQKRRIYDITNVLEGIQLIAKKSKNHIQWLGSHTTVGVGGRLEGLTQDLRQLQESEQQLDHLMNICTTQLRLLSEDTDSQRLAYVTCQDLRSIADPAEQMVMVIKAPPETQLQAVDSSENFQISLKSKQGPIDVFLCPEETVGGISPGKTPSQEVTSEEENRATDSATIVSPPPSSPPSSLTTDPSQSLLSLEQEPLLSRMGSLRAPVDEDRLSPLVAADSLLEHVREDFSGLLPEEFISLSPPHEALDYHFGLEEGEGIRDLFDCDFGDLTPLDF
Outline: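 In this cis-factorial format, endogenous factor activity drives transfected reporters in HepG2; transcripts collected at 24 h are quantified by fluorescence after RT-PCR and capillary separation.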

[10] = ATG_E_Box_CIS: Attagene CIS-FACTORIAL HepG2 Assay for human Enhancer Box (E-box) (AID 2282936); details: HepG2 E-box cis-reporter transcription, actives raise or lower the signal
Outline: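 Measured 24 h post-dosing in HepG2 cells transfected with multiple cis-regulated reporter units, signal being reporter mRNA induction detected by fluorescent RT-PCR with capillary electrophoresis; gain or loss fitted against DMSO.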

[11] = ATG_M_61_CIS: Attagene CIS-FACTORIAL HepG2 Assay for M61 Transcription Factor (Internal Marker) (AID 2282937); details: HepG2 Attagene CIS-FACTORIAL M61 internal marker reporter; actives raise or lower the signal
Outline: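 Transfect HepG2 with MRTUs; dose 24 h; isolate RNA; reverse-transcribe with DNase I treatment; PCR-amplify, FAM-label and cut with HpaI for 2 h at 37 C; resolve by CE. Bidirectional fitting against DMSO.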

[12] = ATG_EGR_CIS: Attagene CIS-FACTORIAL HepG2 Assay for human Early Growth Response 1 (EGR1) (AID 2282938); details: HepG2 Attagene CIS-FACTORIAL EGR reporter mRNA; actives raise or lower the signal
Outline: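 After a 24 h treatment of transiently transfected HepG2 cells, total RNA was reverse-transcribed and reporter sequences PCR-amplified, labelled and run on capillary electrophoresis. Reporters sit under cis-regulatory promoters sensing endogenous factors.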

[13] = ATG_M_19_CIS: Attagene CIS-FACTORIAL HepG2 Assay for M19 Transcription Factor (Internal Marker) (AID 2282939); details: HepG2 Attagene CIS-FACTORIAL M19 internal marker reporter; actives raise or lower the signal
Outline: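 Internal marker readout, fitted in both directions against DMSO, from HepG2 cells carrying transfected cis-element reporter constructs; RT-PCR and capillary electrophoresis of reporter mRNA after 24 h exposure.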

[14] = ATG_ERE_CIS: Attagene CIS-FACTORIAL HepG2 Assay for Estrogen Response Element (ERE) (AID 2282940); details: HepG2 ERE cis-reporter, Attagene RNA transcript; actives raise or lower the signal
Outline: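 After 24 h compound treatment, RNA from transfected HepG2 cells was reverse-transcribed, reporter cDNA PCR-amplified, FAM-labelled, HpaI-cut and resolved by capillary electrophoresis. ERE-driven cis reporter transcripts reflect endogenous factors; gain or loss scored against DMSO.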

[15] = ATG_Ets_CIS: Attagene CIS-FACTORIAL HepG2 Assay for human Erythroblast Transformation Specific (ETS) (AID 2282941); details: HepG2 ETS cis-reporter transcription, actives raise or lower the signal
Outline: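 RT-PCR/capillary electrophoresis fluorescence read-out of reporter mRNA; HepG2 transient multi-reporter transfection; 24 h compound exposure; gain or loss of signal fitted bidirectionally relative to DMSO.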

[16] = ATG_FoxO_CIS: Attagene CIS-FACTORIAL HepG2 Assay for human Forkhead box O (FoxO) (AID 2282943); details: HepG2 Attagene cis-reporter, FoxO element, mRNA; actives raise or lower the signal
Outline: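 Values reflect reporter mRNA induction or loss in HepG2 cells 24 h post-dosing, fitted bidirectionally with DMSO as negative control and baseline. Detection used RT-PCR and fluorescence capillary electrophoresis.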

[17] = ATG_GATA_CIS: Attagene CIS-FACTORIAL HepG2 Assay for human GATA Binding Protein (AID 2282944); details: HepG2 GATA cis-element reporter, Attagene multiplex mRNA; actives raise or lower the signal
Outline: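 Reporter transcripts from a GATA cis-regulated unit, among multiplexed reporters in transfected HepG2 cells, were measured by RT-PCR with capillary electrophoresis after 24 h dosing. Induction or loss scored relative to DMSO.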

[18] = ATG_GLI_CIS: Attagene CIS-FACTORIAL HepG2 Assay for human Zinc Finger Protein GLI1 (AID 2282945); details: HepG2, Attagene cis-factorial reporter mRNA, GLI element; actives raise or lower the signal
Outline: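 HepG2 cells transiently transfected with cis-promoter multiplexed reporter units report endogenous transcription factor activity. After 24 h chemical exposure, reporter mRNA was quantified by RT-PCR, 6-FAM labelling, HpaI digestion and capillary electrophoresis, with bidirectional fitting against DMSO.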

[19] = target: Hepatocyte nuclear factor 3-beta (Homo sapiens) (UniProt Q9Y261); test: ATG_FoxA2_CIS: Attagene CIS-FACTORIAL HepG2 Assay for human Forkhead box A2 (FOXA2) (AID 2282942); details: HepG2 cis-reporter transcription factor activity, 24 h; actives raise or lower the signal
Sequence of Hepatocyte nuclear factor 3-beta (Homo sapiens) (Q9Y261 whole entry, looked up): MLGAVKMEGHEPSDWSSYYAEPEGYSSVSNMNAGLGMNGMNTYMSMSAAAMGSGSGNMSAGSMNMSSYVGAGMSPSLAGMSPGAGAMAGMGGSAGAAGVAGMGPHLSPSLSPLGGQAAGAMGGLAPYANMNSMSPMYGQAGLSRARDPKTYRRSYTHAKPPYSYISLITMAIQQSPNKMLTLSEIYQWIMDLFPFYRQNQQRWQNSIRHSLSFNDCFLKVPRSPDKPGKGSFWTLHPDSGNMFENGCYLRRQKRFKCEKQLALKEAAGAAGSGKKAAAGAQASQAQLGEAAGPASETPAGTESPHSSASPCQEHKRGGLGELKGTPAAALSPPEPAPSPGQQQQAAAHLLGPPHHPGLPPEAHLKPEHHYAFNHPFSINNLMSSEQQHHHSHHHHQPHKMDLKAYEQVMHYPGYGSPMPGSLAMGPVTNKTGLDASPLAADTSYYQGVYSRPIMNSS
Outline: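 24 h dosing of HepG2 bearing cis-reporter constructs; mRNA readout by RT-PCR/CE fluorescence; bidirectional fit, DMSO baseline.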

[20] = target: Retinoic acid receptor alpha (Homo sapiens) (UniProt P10276); test: ATG_DR5_RAR_CIS: Attagene CIS-FACTORIAL HepG2 Assay for human Retinoic Acid Receptor Alpha (RARE), DR5 submotif (AID 2282934); details: HepG2 Attagene cis-factorial RARE DR5 reporter, mRNA; actives raise or lower the signal
Sequence of Retinoic acid receptor alpha (Homo sapiens) (P10276 whole entry, looked up): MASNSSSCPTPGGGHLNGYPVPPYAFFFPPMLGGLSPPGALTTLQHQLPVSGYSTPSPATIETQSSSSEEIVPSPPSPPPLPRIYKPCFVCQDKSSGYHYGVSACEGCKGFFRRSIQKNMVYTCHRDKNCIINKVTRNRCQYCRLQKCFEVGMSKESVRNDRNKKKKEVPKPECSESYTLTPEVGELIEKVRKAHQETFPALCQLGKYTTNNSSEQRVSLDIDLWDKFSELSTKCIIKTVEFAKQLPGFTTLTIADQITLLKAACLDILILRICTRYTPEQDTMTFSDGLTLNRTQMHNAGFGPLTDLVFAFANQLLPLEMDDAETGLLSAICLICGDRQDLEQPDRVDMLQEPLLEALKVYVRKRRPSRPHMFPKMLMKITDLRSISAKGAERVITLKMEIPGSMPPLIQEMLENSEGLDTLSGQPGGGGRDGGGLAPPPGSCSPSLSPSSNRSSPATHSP
Outline: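 Endpoint fitted in both directions relative to DMSO as negative control. It reflects DR5 cis-element reporter mRNA induction in transiently transfected HepG2 cells, measured 24 h after dosing through RT-PCR and fluorescent capillary electrophoresis.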

Measured: AC50

O=C(O)c1cccc(C(F)(F)F)c1
inactive: [1] | [2] | [3] | [4] | [5] | [6] | [7] | [8] | [9] | [10] | [11] | [12] | [13] | [14] | [15] | [16] | [17] | [18]

CCCCCCCCCCCCCC(=O)O
inactive: [1] | [2] | [3] | [4] | [5] | [6] | [7] | [8] | [9] | [10] | [11] | [12] | [13] | [14] | [15] | [19] | [16] | [17]

CCC(C(=O)NC(N)=O)c1ccccc1 (configuration not stated)
inactive: [1] | [2] | [3] | [4] | [5] | [6] | [7] | [8] | [9] | [10] | [11] | [12] | [13] | [14] | [15] | [19] | [16] | [17] | [18]

O=P(c1ccccc1)(c1ccccc1)c1ccccc1
active: [4] 58.6 µM
inactive: [1] | [2] | [3] | [5] | [6] | [7] | [8] | [9] | [10] | [11] | [12] | [13] | [14] | [15] | [16] | [17] | [18]

O=C1c2ccccc2C(=O)N1SC1CCCCC1
inactive: [1] | [2] | [3] | [9] | [10] | [11] | [19] | [18]
active: [4] 170 µM | [5] 26.9 µM | [6] 84.5 µM | [7] 129 µM | [8] 75.1 µM | [12] 65.6 µM | [13] 186 µM | [14] 66.4 µM | [15] 159 µM | [16] 172 µM | [17] 144 µM

CC(=O)Nc1ccc(CC(=O)O)cc1
inactive: [1] | [2] | [3] | [4] | [5] | [6] | [7] | [8] | [9] | [10] | [11] | [12] | [13] | [14] | [15] | [19] | [16] | [17] | [18]

CCCCCCCCCCCCCCCC(=O)O
inactive: [1] | [2] | [3] | [4] | [5] | [6] | [7] | [8] | [20] | [10] | [11] | [12] | [13] | [15] | [19] | [16] | [17]

O=Cc1ccc(F)cc1
inactive: [1] | [2] | [3] | [4] | [5] | [6] | [7] | [8] | [9] | [10] | [11] | [12] | [13] | [14] | [15] | [19] | [16] | [17] | [18]
